The values below come from PubChem BioAssay AID1209 (Sanford-Burnham Center for Chemical Genomics, 2008).

The campaign covered roughly 190,000 compounds. About 810 (0.43%) were called active. Shown is part of a subset that was picked to be rich in actives. Values without a mark were called inactive. Cut-off read from the data, not from the text of the source: active = inhibition above about 50%; inactive = the rest.

Sequence of Mannose-6-phosphate isomerase (Homo sapiens) (P34949 whole entry, looked up): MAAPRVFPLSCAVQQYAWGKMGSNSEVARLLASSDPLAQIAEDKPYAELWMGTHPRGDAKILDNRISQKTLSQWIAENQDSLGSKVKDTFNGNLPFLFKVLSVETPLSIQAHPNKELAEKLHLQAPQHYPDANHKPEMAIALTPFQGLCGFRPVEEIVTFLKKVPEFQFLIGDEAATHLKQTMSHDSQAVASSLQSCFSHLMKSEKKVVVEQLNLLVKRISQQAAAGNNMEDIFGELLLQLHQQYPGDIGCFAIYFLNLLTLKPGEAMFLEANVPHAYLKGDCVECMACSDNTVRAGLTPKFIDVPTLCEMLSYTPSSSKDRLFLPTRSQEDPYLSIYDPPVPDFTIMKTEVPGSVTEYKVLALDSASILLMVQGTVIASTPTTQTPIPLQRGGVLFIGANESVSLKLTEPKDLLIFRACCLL

This assay addresses Mannose-6-phosphate isomerase (Homo sapiens) (UniProt P34949). The experiment in a line: MPI enzyme activity inhibition – biochemical, fluorescence intensity, coupled assay, primary screen (AID 1209).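 Note: plate controls were DMSO vehicle for no effect and wells lacking substrate for full effect.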 Particulars: purified PMI enzyme, at 20 µM, stronger effect = higher value.
On to `COc1ccc(OCC(=O)N/N=C(\C)c2cc3ccccc3o2)cc1`, for which the inhibition – broadly, the drop in the measured response relative to a control, in per cent – was 4.9%.
Next, `Cc1[nH]n(-c2ccccc2)c(=O)c1C=Nc1ccc(S(=O)(=O)N(C)C)cc1`: -3.8%; `CC(C)CCOc1ccc(C(=O)C[N+]2(C)CCOCC2)cc1`: 81.8% (active); `COc1ccc(C(=O)/C=C/C(=O)N(Cc2ccccc2OC)C(C(=O)NC2CCCCC2)c2ccncc2)c(O)c1` (centres undefined): 13.1%.
For `NCCCNC(=O)c1ccc(/C=N/O)nc1` the value was 0.9%; for `C=CCN1C(=O)N/C(=C/c2ccccc2OCC(=O)Nc2ccc(F)cc2)C1=O`, 2.1%.
Next, `Cc1ccc(Nc2c(F)c(F)c(F)c(F)c2C(=O)O)cc1`: -24%.
On to `Cc1ccc(NC(=S)Nc2cccc3cnccc23)cc1C`, for which the inhibition was -0.2%.
Next, `Cc1cc2cc(C=C(C#N)C#N)c(Cl)nc2cc1C`: 20.3%; `CN1c2ccccc2N(C)C1(C)c1ccccc1`: 26.1%; `O=C(CSc1nnc(-c2ccccc2F)o1)OCc1ccccc1`: -0.7%.
Next, `Cc1cc2n(n1)SC(Nc1cccc3ccccc13)N2` (centres undefined): 56.1% (active); `C/C(=C\C(=O)c1ccccc1)NNc1nc2ccccc2s1`: -3.4%.
Next, `O=C(O)c1cc(-c2ccccc2)n[nH]1`: -12%; `CCOc1cc(/C=C2\C(=O)N(c3ccc(C(N)=O)cc3)N=C2C)ccc1OC(=O)c1cccs1`: 59.8% (active); `NS(=O)(=O)c1ccc(CCNC(=O)CSc2ccc3ccccc3c2)cc1`: -13.1%.
In the case of `COc1ccccc1/C=N/Nc1cc(N(C)C)nc(N(C)C)n1`, the inhibition was 60.4% (active).
For `CC(=O)c1c(O)c(C)c(-c2ccccc2)n(-c2ccccc2)c1=O` the value was 2.2%; for `CC(C)(C)c1nn(-c2ccccc2)c2nc(Cl)c(C=O)cc12`, -1.5%; for `CC1=C/C(=N\OS(=O)(=O)c2ccccc2)C(C(C)C)=CC1=O`, 78.5% (active).
For `O=[N+]([O-])c1ccc(Cl)c(/C=N/NC(=S)Nc2ccccc2)c1` the value was 66.2% (active).
Consider `CC(=O)Nc1ccc(C)c([N+](=O)[O-])c1`, for which the inhibition is -6.2%.
For the compound `COCCn1c(=NC(=O)C2COc3ccccc3O2)sc2cc(S(N)(=O)=O)ccc21` (centres undefined), the inhibition was 12.8%.
For `O=S1(=O)CC(O)C(NCc2ccco2)C1` (centres undefined) the value was -0.2%; for `CN(C)/C=C(\C(=O)c1ccc(F)cc1F)c1nnnn1-c1ccccc1`, -3.7%; for `CC1=Nc2cccc3cccc(c23)N1C`, 25.2%.
As to `CN(CCO)c1nc(N)c2c(N)nc3c(c2c1C#N)CC(=O)N3C1CCCC1`, the inhibition is 64% (active).
Next, `C=CCNC(=S)NNC(=O)c1ccc(=O)n(Cc2ccccc2)c1`: -1.4%; `CCOC(=O)C1CCN(S(=O)(=O)Cc2ccccc2)CC1`: -11.2%; `Cc1cc(N2CCOCC2)nc2ccc(NC(=S)N3CCCCC3C)cc12` (centres undefined): 52.4% (active).
For `Cc1ccc(S(=O)(=O)N(C)C)cc1NC(=S)Nc1ccc2cn[nH]c2c1` the value was 55.4% (active); for `CN1CCc2nc3sc(C(=O)NCc4ccccc4)c(N)c3cc2C1`, -30.8%; for `CCCOC(=O)c1ccc(Nc2nc(C)cc(=O)[nH]2)cc1`, 1.7%.
For `COC(=O)c1ccc(-c2nc(-c3ccc(Br)o3)no2)cc1` the value was 10.6%.
On to `O=[N+]([O-])c1ccc(-c2cn(-c3ccccc3)c(=S)[nH]2)cc1`, for which the inhibition is -1.9%.
For `O=C(CCN1CCC(c2ccccc2)C1)c1ccc2c(c1)OCCO2` (centres undefined) the value was 47.6%.
Next, `O=C(CCc1ccccc1)Nc1cccc(NC(=O)CCc2ccccc2)c1`: 13.7%.
On to `CCCn1cc(CN2CCC(Cc3ccccc3)(C(=O)OCC)CC2)c(C)n1`, for which the inhibition is 5.2%.
For `COCc1cc(CN2CCN(C)CC2)c(O)c2ncccc12` the value was 36.7%.
For `O=C(CSC1CC(=O)N(c2ccc(C(=O)O)cc2)C1=O)Nc1ccc(Cl)cc1` (centres undefined) the value was -7.6%; for `Cc1cc(C)n2nc[n+](C)c2n1`, 72.6% (active); for `COc1cccc(C(=O)COc2ccc3ccc(=O)oc3c2)c1`, -1.6%.
As for `C/C(=N\NC(=O)CCc1c[nH]c2ccccc12)c1ccc([N+](=O)[O-])cc1`, the inhibition is 7.7%.
Next, `CCCC(C(=O)O)N1C(=O)/C(=C2\C(=O)N(C)c3ccccc32)SC1=S` (centres undefined): 16.5%; `COCC(C)N1C(=O)Cc2c1nc(N)c1c(N)nc(N3CCN(c4ccccc4F)CC3)c(C#N)c21` (centres undefined): 66.7% (active); `Cc1ccc(CC2CC(=O)N(C(Cc3ccccc3)C(=O)O)C2=O)cc1` (centres undefined): 0.9%.
For `Oc1c(C(c2ccccn2)N2CCOCC2)ccc2cccnc12` (centres undefined) the value was 60.9% (active); for `Oc1ccc(-c2csc(Nc3ncccn3)n2)cc1O`, 58% (active).
Regarding `COCc1cc(C)nc(N2CCNCC2)c1C#N`, the inhibition was -0.4%.
For `CCc1ccc(N2CCCn3c2nc2c3c(=O)n(CCN3CCOCC3)c(=O)n2C)cc1` the value was -10.4%; for `Cc1ccc(OC(=O)c2cccc(C(=O)Oc3ccc(C)cc3)n2)cc1`, 11.1%; for `O=C(Oc1ccc(C(=S)N2CCOCC2)cc1)c1ccc(Br)cc1`, 5.3%.
For `CC(=O)NC(CCS(C)(=O)=O)C(=O)Nc1ccccc1` (centres undefined) the value was 7.8%; for `Cc1ccc(S(=O)(=O)NCC(=O)N(c2ccccc2)C(C(=O)NCc2ccccc2)c2ccco2)cc1` (centres undefined), 57.1% (active).
With `Oc1c(C(Nc2ccccn2)c2ccccn2)ccc2cccnc12` (centres undefined), the inhibition is 6.9%.
In the case of `Cc1cc(NC(=O)C(C)C)ncc1NC(=O)c1ccccn1`, the inhibition is 0.2%.
Next, `CCN(CC)S(=O)(=O)c1ccc(N2CCOCC2)c(NC(=O)c2cc(-c3ccccn3)nc3ccccc23)c1`: 15.6%; `CCCn1c(=O)c2ccccc2n2c(SCCOc3ccc(C)cc3)nnc12`: 12.7%.
For `Cc1nc(NC(=O)c2ccccc2)sc1-c1csc(Nc2ccc(F)cc2)n1` the value was 45%.
